# Values joined by “and” are separate entries in the source; they are usually repeats but may differ in a detail not shown here. Equal values may be shown once. Active and inactive are the calls of the source. Cut-off read from the data, not from the text of the source, unless noted: active = inhibition above about 80%; inactive = the rest.
# Experiments:
# [1] = viability loss with induced miR-34 in A549 – imaging, A549 dox-inducible miR-34, nuclei and caspase counts, primary screen (AID 1347080;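 active = compounds whose cell count with miR-34 switched on is under 0.7 times the count with it off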); conditions: A549 miR-34 inducible, Hoechst nuclei count, 48 h
# [2] = galactose survival enhancers in mitochondrial complex I cybrids – cell-based, galactose medium, ATP luminescence, primary screen (AID 1645843;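 active = z-score of at least 1.8 in each of two replicates, scored against plate mean and spread of sample wells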;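 note: positive z means more ATP and so rescue of galactose-driven cybrid death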); conditions: complex I mutant cybrid cells, 72 h, stronger effect = higher value
# [3] = growth inhibition, single agent or in combination, cell-based, chromothripsis tumors, cisplatin or BGB combos (AID 1671449); conditions: LFS_MB_P medulloblastoma cells;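 note: cells exposed for 96 hours; 0% = vehicle DMSO and 100% = killing by high DMSO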
# [4] = growth inhibition, single agent and combos, cell-based, chromothripsis tumors, cisplatin or BGB combos (AID 1671450); conditions: HDN33 neuroblastoma cells, stronger effect = higher value;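 note: cells exposed to compound for four days; 0% = vehicle DMSO and 100% = cell killing by high DMSO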
# [5] = growth inhibition, single agents and combos, ICB984, cell-based, cisplatin or BGB combos, synergistic combos for chromothripsis tumors (AID 1671451; call rule not given here;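 note: cells exposed for 96 hours before readout; 0% = vehicle DMSO and 100% = killing by high DMSO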); conditions: ICB984 medulloblastoma cells, drug combinations, stronger effect = higher value
# [6] = growth inhibition, single agents and combos, LFS_MB_1R, cell-based, cisplatin or BGB combos, synergistic combos for chromothripsis tumors (AID 1671452); conditions: LFS_MB_1R medulloblastoma cells, stronger effect = higher value;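 note: cells exposed for 96 hours before readout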
# [7] = growth inhibition, single agents and combos, HTB85, cell-based, BGB or cisplatin IC20 combos, synergistic combos for chromothripsis tumors (AID 1671453); conditions: HTB85 osteosarcoma cells, drug combinations, stronger effect = higher value;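 note: cells exposed for 96 hours before readout; 0% = vehicle DMSO and 100% = high DMSO killing control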
# [8] = growth inhibition, single agents and combos, CRL2098, cell-based, BGB or cisplatin IC20 combos, synergistic combos for chromothripsis tumors (AID 1671454); conditions: CRL2098 osteosarcoma cells, drug combinations, stronger effect = higher value;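 note: cells exposed for 96 h before readout; 0% = vehicle DMSO and 100% = killing by high DMSO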
# [9] = growth inhibition, single agents and combos, HD-MB03, cell-based, BGB or cisplatin IC20 combos, synergistic combos for chromothripsis tumors (AID 1671455; in the data active = inhibition above about 83%;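 note: 0% = vehicle DMSO and 100% = high DMSO as cytotoxic control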); conditions: HD-MB03 medulloblastoma cells, stronger effect = higher value
# [10] = growth inhibition, single agents and combos, UWB1.289, cell-based, BGB or cisplatin combos, synergistic combos for chromothripsis tumors (AID 1671456); conditions: UWB1.289 ovarian carcinoma cells, stronger effect = higher value;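 note: cells exposed to compound for four days; 0% = vehicle DMSO and 100% = killing by high DMSO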
# [11] = growth inhibition, single agents and combos, LFS_MB_2R, cell-based, cisplatin combos, synergistic combos for chromothripsis tumors (AID 1671457); conditions: LFS_MB_2R medulloblastoma cells, stronger effect = higher value;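 note: cells exposed to compound for four days before readout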
# [12] = growth inhibition, MDA-MB-436, cell-based, BGB or cisplatin combos, synergistic combos for chromothripsis tumors (AID 1671458; call rule not given here;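 note: cells exposed for 96 hours; 0% = vehicle DMSO and 100% = killing by high DMSO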); conditions: MDA-MB-436 breast carcinoma growth inhibition, drug combinations, stronger effect = higher value
# [13] = UWB1.289_BRCA1 ovarian cancer growth, cell-based, BGB or cisplatin combinations (AID 1671459); conditions: UWB1.289 BRCA1 ovarian carcinoma, drug combinations, stronger effect = higher value
# [14] = drug combination toxicity in non-malignant astrocytes – cell-based, BGB or cisplatin IC20 combos, cytotoxicity control for chromothriptic childhood tumor combination screen (AID 1671460); conditions: Human astrocytes, viability inhibition, drug combinations, at 0.5 µM, stronger effect = higher value;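 note: cells exposed to compounds for 96 hours before viability readout; 0% = vehicle and 100% = killing control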
# [15] = BT084 cell growth, single and combined drugs, ICGC_MB145, cisplatin and BGB IC40 combos (AID 1671461); conditions: BT084 medulloblastoma cells, drug combinations, at 0.5 µM, stronger effect = higher value;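 note: cells exposed to drugs for 96 hours; 0% = vehicle DMSO and 100% = high DMSO full killing control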
# [16] = measured here: combination with BGB IC40, at 0.05 µM
# [17] = measured here: combination with cisplatin, at 0.5 µM
# [18] = measured here: combination with cisplatin, at 5 µM
smiles,measurement,setting,value
COc1c(N2CC3CCCNC3C2)c(F)cc2c(=O)c(C(=O)O)cn(C3CC3)c12 (stereo not given),fold change,"[1]; stronger effect = lower value, cell number ratio, induced over uninduced",0.906 (inactive)
same,fold change,[1]; measured here: relative caspase fold change +Dox/-Dox,1.2
same,cell count,"[1]; measured here: total cells with miR-34 induction, stronger effect = lower value",9060
same,cell count,[1]; measured here: total cells without miR-34 induction,10000
same,z-score,[2],0.965 (inactive)
same,inhibition,"[3]; at 0.5 µM, stronger effect = higher value",79.9% (inactive) and -20.5% (inactive)
same,inhibition,"[3]; measured here: combination with BGB IC20, at 0.005 µM",-24.3% and -13.6%
same,inhibition,"[3]; measured here: combination with BGB IC40, at 0.005 µM",-13.7% and -15.3%
same,inhibition,[3]; [16],-23.7% and -12.1%
same,inhibition,"[3]; measured here: combination with cisplatin, at 0.5 µM, stronger effect = higher value",118% and -28.2%
same,inhibition,"[3]; measured here: combination with cisplatin, at 5 µM, stronger effect = higher value",-54.4% and -21.2%
same,inhibition,"[4]; BGB combo, at 5 µM",16.5% and -16.1%
same,inhibition,[4]; at 0.5 µM,-17.5% (inactive) and 7.5% (inactive)
same,inhibition,"[4]; cisplatin combo, at 5 µM",-9.22% and 17.7%
same,inhibition,"[4]; measured here: with BGB IC20 combination, at 0.5 µM",-4.15% and 11.4%
same,inhibition,"[4]; measured here: with cisplatin IC20 combination, at 0.5 µM",-25.5% and 15.3%
same,inhibition,"[4]; single agent, at 5 µM",17.2% and 9.26%
same,inhibition,"[5]; BGB IC20 combo, at 0.005 µM",-0.325% and -11.1%
same,inhibition,"[5]; BGB IC40 combo, at 0.005 µM",-5.95% and -17.1%
same,inhibition,"[5]; BGB IC40 combo, at 0.05 µM",-19.5% and -21.1%
same,inhibition,[5]; at 0.5 µM,-10.7% (inactive) and -20.7% (inactive)
same,inhibition,"[5]; cisplatin combo, at 0.05 µM",-23.8% and -21.1%
same,inhibition,"[5]; cisplatin combo, at 0.5 µM",-1.29% and -29.2%
same,inhibition,"[5]; cisplatin combo, at 5 µM",-29.8% and -8.73%
same,inhibition,"[5]; measured here: 5 uM single agent, at 5 µM",-4.57% and 0.836%
same,inhibition,[6]; at 0.5 µM,-18.3% (inactive) and -14.3% (inactive)
same,inhibition,[6]; [16],-0.314% and -2.89%
same,inhibition,[6]; [17],-10.2% and 25.8%
same,inhibition,[6]; [18],-57.1% and -57%
same,inhibition,[7]; at 0.5 µM,-1.92% (inactive) and -17.4% (inactive)
same,inhibition,"[7]; measured here: with BGB IC20, at 0.5 µM",0.476% and -45.2%
same,inhibition,"[7]; measured here: with BGB IC20, at 5 µM",-14.2% and 1.64%
same,inhibition,"[7]; measured here: with cisplatin IC20, at 0.5 µM",-4.9% and -17.9%
same,inhibition,"[7]; measured here: with cisplatin IC20, at 5 µM",-35.3% and -0.109%
same,inhibition,"[7]; single agent, at 5 µM",12% and -3.92%
same,inhibition,[8]; at 0.5 µM,-38.5% (inactive) and -21% (inactive)
same,inhibition,"[8]; measured here: combination with BGB at IC20, at 0.5 µM",-15.6% and -12.1%
same,inhibition,"[8]; measured here: combination with cisplatin at IC20, at 0.5 µM",-75% and -24%
same,inhibition,[9]; at 0.5 µM,-1.44% (inactive) and -1.69% (inactive)
same,inhibition,"[9]; measured here: combo with BGB at IC20, at 0.5 µM",-9.81% and -2.86%
same,inhibition,"[9]; measured here: combo with cisplatin at IC20, at 0.5 µM",5.04% and -2.25%
same,inhibition,[10]; at 0.5 µM,0.61% (inactive) and 5% (inactive)
same,inhibition,"[10]; measured here: inhibition with BGB combination, at 0.05 µM",-8.87% and -16%
same,inhibition,"[10]; measured here: inhibition with cisplatin combination, at 0.05 µM",-17.8% and -13.4%
same,inhibition,[11]; at 0.5 µM,-15.9% (inactive) and -16.5% (inactive)
same,inhibition,[11]; [17],-17.1% and -8.11%
same,inhibition,[11]; [18],-13.1% and -7.1%
same,inhibition,[12]; at 0.5 µM,-3.8% (inactive) and -6.04% (inactive)
same,inhibition,"[12]; measured here: BGB combination, at 0.5 µM",-11.6% and -4.26%
same,inhibition,"[12]; measured here: BGB combination, at 5 µM",-20.6% and -9.9%
same,inhibition,"[12]; measured here: cisplatin combination, at 0.5 µM",-1.34% and -15%
same,inhibition,"[12]; measured here: cisplatin combination, at 5 µM",-28.3% and -11.1%
same,inhibition,"[13]; BGB combination, concentration series, at 5 µM",5.74% and 12.9%
same,inhibition,[13]; at 0.5 µM,-0.42% (inactive) and 3.8% (inactive)
same,inhibition,"[13]; cisplatin combination, concentration series, at 5 µM",1.62% and 11.9%
same,inhibition,[14],9.7% (inactive) and 6.47% (inactive)
same,inhibition,[14]; measured here: combo with BGB IC20,1.83% and 2.24%
same,inhibition,[14]; measured here: combo with cisplatin IC20,4.24% and 3.81%
same,inhibition,[15],-19% (inactive) and -8.29% (inactive)
same,inhibition,[15]; cisplatin combination,-46.7% and 7.45%

# — PubChem BioAssay
